Data reported in PubChem BioAssay AID1159580 (chemical genetic matrix, 2015).
Out of some 5,500 compounds screened, about 2,000 (36%) were called active. Inconclusive results (about 18%) are left out. Rule as the data show it: active = normalized growth mostly below about 0.91 (no sharp cut-off); inconclusive = no clear call, values can overlap the other calls; inactive = mostly above about 0.92. The list shows a part of the results.

Test: chemical genetic growth profiling, strain panel (AID 1159580);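 also: tested at 20 µM; growth read once vehicle control cultures reached saturation at 30 °C; 1 = growth at the plate median or of vehicle wells; lower values mean less growth of the strain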
Conditions: S. cerevisiae deletion strains, growth OD
[1] = locus YAL040C, strain CLN3, hits give low values
[2] = locus YCL061C, strain MRC1 (second series), hits give low values
[3] = locus YDR150W, strain NUM1, hits give low values
[4] = locus YDR363W, strain ESC2, hits give low values
[5] = locus YER002W, strain NOP16, hits give low values
[6] = locus YMR307W, strain GAS1, hits give low values
[7] = locus YNL175C, strain NOP13, hits give low values
[8] = locus YNL197C, strain WHI3, hits give low values
[9] = locus YNL224C, strain SQS1, hits give low values
[10] = locus YOR083W, strain WHI5 (second series), hits give low values
[11] = locus YPL055C, strain LGE1, hits give low values

Measured: normalized growth

N[C@H](CO)C(=O)O
inactive: locus YAL013W, strain DEP1, hits give low values 1.03 | [1] 1.01 | [2] 1 | [3] 1 | [4] 1.03 | [5] 0.986 | locus YJR075W, strain HOC1, hits give low values 1.01 | [6] 1 | locus YNL128W, strain TEP1, hits give low values 0.999 | [7] 0.995 | [8] 0.999 | [9] 0.997 | locus YNL322C, strain KRE1, hits give low values 1 | [10] 0.996 | [11] 1.02

COC(=O)[C@@H](N)Cc1ccc(O)c(O)c1
inactive: [1] 1.03 | [2] 0.971 | [3] 0.958 | [4] 1 | [5] 1 | [6] 0.995 | [7] 1 | [8] 0.984 | [9] 1 | [10] 0.993 | [11] 0.971 | locus YPL241C, strain CIN2, hits give low values 1.01
